Experimental findings from PMC5540273 (PLoS ONE, 2017) are described below.

Holding throughout (conditions): concentration: 1 μM, replicates: in singlicate; n = 1
Assay [1] relates to T1, DLK.
T1 construct: gene MAP3K12

The subject of assay [2] is T2, DMPK2.
T2 construct: gene CDC42BPG

Assay [3] relates to DMPK.
Assay [4] deals with T3, DRAK1.
T3 construct: gene STK17A

Assay [5] relates to T4, DRAK2.
T4 construct: gene STK17B

The test system of assay [6] is DYRK1A.
Assay [7] concerns DYRK1B.
Assay [8] concerns DYRK2.
Assay [9] concerns EGFR.
In assay [10] the test system is EIF2AK1.

SMILES strings stand for the structures.
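Further: KINOMEscan kinase panel screen.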

On to `Cl.NS(=O)(=O)c1cccc(Nc2cc(-c3ccc(F)cc3)n[nH]2)c1` [GW824645], for which the “%Inh” value in assay [1] is given as 0%; in assay [2], 0%; in [3], 1%; in [4], 0%; in [5], 0%; in [6], 0%. Moreover, the “%Inh” value turned out to be 0% in assay [7], 24% in assay [8], 0% in assay [9] and 0% in [10].

Take `CCS(=O)c1ccc(-c2coc3ccc(-c4nnc(C)o4)cc23)cc1` (centres unmarked): the “%Inh” value in assay [1] is 30%; in assay [2] it was 0%; in [3], 6%; in assay [4] it was 0%; in assay [5] it was 0%; in assay [6], 0%. Besides, the “%Inh” value is given as 7% in assay [7], 0% in assay [8], 5% in assay [9] and 0% in assay [10].

`COc1ccc(-n2cnc3c(N)ncnc32)cc1` [SKF-97236]: the “%Inh” value in [1] is listed as 0%; in assay [2], 0%; in assay [3], 6%; in assay [4], 43%; in [5], 0%; in [6], 1%. For the same compound, the “%Inh” value in assay [7] is reported as 0%; in assay [8] it was 0%; in [9], 0%; in assay [10], 31%.

Turning to `CCc1ccc(-c2ccc3c(c2)-c2nn(C)cc2S(=O)(=O)N3C)cc1`, the “%Inh” value in [1], in assay [2], in assay [3], in assay [4], in assay [5] and in assay [6] was 0% in each case. Further, the “%Inh” value in assay [7], in assay [8], in assay [9] and in [10] was 0% throughout.

For `Cc1cccc(-c2nc(Nc3ccc4c(cnn4C)c3)c3ccccc3n2)n1` [GW876731], the “%Inh” value in assay [1] was 0%; in assay [2], 22%; in [3] it was 8%; in assay [4], 7%; in [5] it was 3%; in assay [6] it was 0%. Besides, the “%Inh” value in assay [7] came out at 20%; in [8], 11%; in assay [9], 0%; in assay [10], 0%.

For `COc1ccc(CNC(=O)NC2CCN(c3ccnc(Nc4ccc(F)cc4)n3)C2)cc1` (centres unmarked) [GSK1379706], the “%Inh” value was 42% in assay [1]; 16% in assay [2]; 0% in assay [3]; 6% in [4]; 0% in assay [5]; 0% in assay [6]. Further, the “%Inh” value is listed as 0% in [7], 0% in assay [8], 20% in assay [9] and 0% in assay [10].

In the case of `O=C1NC(=O)C(c2ccccc2)=C1Nc1cccc(O)c1` [SB-390534], the “%Inh” value is given as 0% in [1]; 0% in assay [2]; 0% in [3]; 5% in assay [4]; 0% in [5]; 25% in [6]. The “%Inh” value in assay [7] came to 0%; in [8], 0%; in [9], 7%; in assay [10], 0%.

`CN1C(=O)C(Nc2cc(Cl)c(O)c(Cl)c2)=C(c2ccc(Cl)cc2)C1=O` [SB-404321]: the “%Inh” value in assay [1] was 33%; in [2] it was 0%; in assay [3] it was 0%; in assay [4], 0%; in assay [5], 0%; in [6] it was 0%. Besides, the “%Inh” value came out at 50% in [7], 0% in [8], 52% in [9] and 0% in assay [10].

With `Nc1ncnc2c1ncn2-c1cccc(F)c1` [SKF-97560], the “%Inh” value in assay [1] worked out at 19%; in assay [2], 14%; in assay [3], 0%; in assay [4], 20%; in assay [5], 0%; in [6], 25%. Also, the “%Inh” value in assay [7] is given as 13%; in [8] it was 13%; in assay [9], 9%; in [10], 28%.

Consider `Cc1nnc(-c2ccc(C)c(-c3ccc(C(=O)O)cc3)c2)o1` [GW608005], for which the “%Inh” value in assay [1] turned out to be 21%; in assay [2], 0%; in assay [3] it was 0%; in assay [4] it was 0%; in assay [5], 1%; in assay [6] it was 20%. In addition, the “%Inh” value amounted to 0% in assay [7], 8% in assay [8], 22% in assay [9] and 0% in assay [10].

With `COc1cc(OC)cc(-c2cc3cnc(N)nc3nc2NC(=O)NC(C)(C)C)c1`, the “%Inh” value in [1] is reported as 4%; in assay [2], 0%; in assay [3] it was 16%; in assay [4], 0%; in assay [5], 0%; in assay [6] it was 0%. Further, the entries for the “%Inh” value in assay [7], in assay [8] and in assay [10] were 16%, 0% and 4%, respectively.

In the case of `COc1ccc(-c2cc3c(C)nc(N)nc3n([C@H]3CC[C@H](O)CC3)c2=O)cn1`, the “%Inh” value amounted to 5% in assay [1]; 0% in assay [2]; 0% in assay [3]; 0% in assay [4]; 0% in assay [5]; 0% in [6]. Also, the “%Inh” value in [7] was 4%; in assay [8] it was 0%; in assay [9], 0%; in [10], 0%.

Consider `O=C(NCc1cccs1)c1cc(C(=O)c2c(Cl)cccc2Cl)c[nH]1` [GW823670], for which the “%Inh” value was 0% in assay [1]; 4% in assay [2]; 6% in assay [3]; 4% in assay [4]; 0% in [5]; 0% in assay [6]. Also, the “%Inh” value in assay [7] came out at 16%; in assay [8] it was 0%; in assay [9], 0%; in [10], 0%.

On to `Nc1n[nH]c2nnc(-c3ccccc3)c(-c3ccccc3)c12` [GW554060], for which the “%Inh” value is on record as 25% in assay [1]; 0% in assay [2]; 0% in assay [3]; 0% in assay [4]; 0% in assay [5]; 23% in [6]. Also, the “%Inh” value in assay [7] came out at 0%; in [8] it was 20%; in assay [9], 36%; in [10] it was 0%.

In the case of `Cc1ccc(Oc2ccc(Nc3ncnc4cc[nH]c34)cc2C)cn1`, the “%Inh” value in assay [1] came out at 22%; in assay [2] it was 0%; in assay [3], 0%; in assay [4], 0%; in [5], 0%; in assay [6], 0%. Also, the “%Inh” value in assay [7] is recorded as 0%; in [8], 0%; in assay [9], 71%; in [10], 13%.

On to `O=C(Nc1n[nH]c2cc(-c3ccccc3F)ccc12)C1CC1` [SB-733371], for which the “%Inh” value in assay [1] was 0%; in assay [2] it was 0%; in assay [3], 0%; in assay [4], 0%; in assay [5] it was 0%; in [6] it was 4%. For the same compound, the “%Inh” value came out at 0% in [7], 3% in assay [8], 0% in assay [9] and 0% in assay [10].

On to `COC(=O)c1c(-c2ccccc2)c2cc(Br)ccc2c(=O)n1Cc1ccc(NC(=O)CCC(=O)O)cc1`, for which the “%Inh” value is listed as 0% in assay [1]; 0% in assay [2]; 0% in [3]; 0% in assay [4]; 0% in assay [5]; 9% in [6]. The “%Inh” value in [7] is 48%; in [8], 8%; in assay [9], 0%; in [10] it was 12%.

On to `COc1cc2nccc(Nc3ccc(OCc4ccc(NC(C)=O)cc4)cc3)c2cc1OC.Cl` [GW440135], for which the “%Inh” value in [1] worked out at 27%; in assay [2] it was 0%; in assay [3] it was 0%; in assay [4] it was 7%; in assay [5], 0%; in [6], 15%. Moreover, the “%Inh” value in [7] is reported as 1%; in assay [8], 4%; in [9], 18%; in assay [10], 17%.
